Test results as given in the supplement of paper PMC10849652.
Of roughly 8,800 targets only a part is listed; those with a hit were picked by preference. About 0.5% of all pairs of compound and target were hits. A number with no mark means an inactive call.

Legend:
Assay in all cases: log2 fold change, soluble protein after heating vs DMSO (PISA); higher = thermal stabilisation; K562 lysate, 10 uM; active = over 0.2 and 3.5 SD of the protein, either way, in both replicates (recomputed)
vemurafenib = compound: CCCS(=O)(=O)Nc1ccc(F)c(C(=O)c2c[nH]c3ncc(-c4ccc(Cl)cc4)cc23)c1F [vemurafenib]
How it was run: (§1)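 The values are log-two fold changes in thermal stability compared with solvent controls and come from duplicates. They were obtained by TMTpro 16plex LC-MS/MS, with channel sums equalised, on the supernatant after 21,000xg for 90 min. That supernatant came from crude K562 extract at 1 mg/mL protein treated with 10 μM compound for 30 min, heated for 3 min across 48°C-58°C, pooled and brought to 0.5% NP-40 at 4°C.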

[1] = compound: CCCS(=O)(=O)Nc1ccc(F)c(C(=O)c2c[nH]c3ncc(Cl)cc23)c1F
How it was run: as §1

barasertib = compound: CCN(CCCOc1ccc2c(Nc3cc(CC(=O)Nc4cccc(F)c4)[nH]n3)ncnc2c1)CCOP(=O)(O)O [barasertib]
How it was run: as §1

[2] = compound: CC[C@@H]1C(=O)N(C)c2cnc(Nc3ccc(C(=O)NC4CCN(C)CC4)cc3OC)nc2N1C1CCCC1
How it was run: as §1

volasertib = compound: CC[C@@H]1C(=O)N(C)c2cnc(Nc3ccc(C(=O)N[C@H]4CC[C@H](N5CCN(CC6CC6)CC5)CC4)cc3OC)nc2N1C(C)C [volasertib]
How it was run: as §1

[3] = compound: CCn1c(C(=O)N(C2CC2)C2CC2)cc2c3c(ncn3C)c(Nc3cc(C)n(C)n3)nc21
How it was run: as §1

[4] = compound: CCn1cc(-c2ccnc3[nH]c(-c4cccc(CN(C)C)c4)cc23)c(-c2ccc(NC(=O)N(C)C)cc2)n1
How it was run: as §1

[5] = compound: CN1CCC(CNc2ccc3ncc(-c4cccc(OC(F)(F)F)c4)n3n2)CC1
How it was run: as §1

saracatinib = compound: CN1CCN(CCOc2cc(OC3CCOCC3)c3c(Nc4c(Cl)ccc5c4OCO5)ncnc3c2)CC1 [saracatinib]
How it was run: as §1

sotrastaurin = compound: CN1CCN(c2nc(C3=C(c4c[nH]c5ccccc45)C(=O)NC3=O)c3ccccc3n2)CC1 [sotrastaurin]
How it was run: as §1

alvocidib = compound: CN1CC[C@H](c2c(O)cc(O)c3c(=O)cc(-c4ccccc4Cl)oc23)[C@H](O)C1 [alvocidib]
How it was run: as §1

Tubastatin A = compound: CN1CCc2c(c3ccccc3n2Cc2ccc(C(=O)NO)cc2)C1 [Tubastatin A]
How it was run: as §1

[6] = compound: CNC(=O)C1=CC=CC=C1NC2=NC(=NC=C2Cl)NC3=C(C=C(C=C3)N4CCOCC4)OC
How it was run: as §1

defactinib = compound: CNC(=O)c1ccc(Nc2ncc(C(F)(F)F)c(NCc3nccnc3N(C)S(C)(=O)=O)n2)cc1 [defactinib]
How it was run: as §1

[7] = compound: CNc1nc(-c2ccc3c(N)n[nH]c3c2)cc(N2C[C@@H](C(=O)NC3CCCCC3)CC[C@H]2C)n1
How it was run: as §1

encorafenib = compound: COC(=O)N[C@@H](C)CNc1nccc(-c2cn(C(C)C)nc2-c2cc(Cl)cc(NS(C)(=O)=O)c2F)n1 [encorafenib]
How it was run: as §1

[8] = compound: COC(=O)[C@H](CCSC)NC(=O)C1=C(C=C(C=C1)NC[C@H](CS)N)C2=CC=CC=C2
How it was run: as §1

alisertib = compound: COc1cc(Nc2ncc3c(n2)-c2ccc(Cl)cc2C(c2c(F)cccc2OC)=NC3)ccc1C(=O)O [alisertib]
How it was run: as §1

[9] = compound: COc1cc2nc(-c3cc(F)ccc3O)nc(N[C@@H]3CNC[C@H]3C(C)(C)O)c2cc1OC
How it was run: as §1

gefitinib = compound: COc1cc2ncnc(Nc3ccc(F)c(Cl)c3)c2cc1OCCCN1CCOCC1 [gefitinib]
How it was run: as §1

Chain of UniProt Q9BTX1 (Q9BTX1 whole entry, looked up): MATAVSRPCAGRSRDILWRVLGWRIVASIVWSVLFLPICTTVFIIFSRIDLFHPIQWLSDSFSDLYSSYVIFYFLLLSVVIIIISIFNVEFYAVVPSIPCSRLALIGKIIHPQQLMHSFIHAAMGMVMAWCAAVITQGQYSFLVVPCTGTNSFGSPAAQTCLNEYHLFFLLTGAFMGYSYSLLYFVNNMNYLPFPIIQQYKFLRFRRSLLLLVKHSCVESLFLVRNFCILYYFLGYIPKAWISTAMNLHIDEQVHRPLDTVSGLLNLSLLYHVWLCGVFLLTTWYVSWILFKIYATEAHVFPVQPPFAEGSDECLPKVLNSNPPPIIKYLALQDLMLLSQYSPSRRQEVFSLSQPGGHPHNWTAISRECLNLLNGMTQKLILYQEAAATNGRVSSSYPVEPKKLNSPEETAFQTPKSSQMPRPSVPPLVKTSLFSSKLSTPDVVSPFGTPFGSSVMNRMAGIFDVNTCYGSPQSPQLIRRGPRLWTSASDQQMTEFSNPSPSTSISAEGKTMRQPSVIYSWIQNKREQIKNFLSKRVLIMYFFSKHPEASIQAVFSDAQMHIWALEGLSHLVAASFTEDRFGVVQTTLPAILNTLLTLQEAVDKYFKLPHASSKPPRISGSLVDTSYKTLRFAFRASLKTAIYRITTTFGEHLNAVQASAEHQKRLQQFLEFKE
Chain of UniProt Q15653 (Q15653 whole entry, looked up): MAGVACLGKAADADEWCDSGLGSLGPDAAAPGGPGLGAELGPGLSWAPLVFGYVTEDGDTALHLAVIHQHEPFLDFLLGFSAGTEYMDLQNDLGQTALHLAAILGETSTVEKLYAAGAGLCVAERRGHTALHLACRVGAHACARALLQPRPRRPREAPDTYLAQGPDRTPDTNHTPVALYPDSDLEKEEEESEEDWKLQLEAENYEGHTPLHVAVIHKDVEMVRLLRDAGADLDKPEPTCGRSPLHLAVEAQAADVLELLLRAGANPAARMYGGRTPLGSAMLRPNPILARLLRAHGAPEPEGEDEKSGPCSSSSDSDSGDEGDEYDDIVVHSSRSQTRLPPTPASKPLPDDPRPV
Chain of UniProt Q6N063 (Q6N063 whole entry, looked up): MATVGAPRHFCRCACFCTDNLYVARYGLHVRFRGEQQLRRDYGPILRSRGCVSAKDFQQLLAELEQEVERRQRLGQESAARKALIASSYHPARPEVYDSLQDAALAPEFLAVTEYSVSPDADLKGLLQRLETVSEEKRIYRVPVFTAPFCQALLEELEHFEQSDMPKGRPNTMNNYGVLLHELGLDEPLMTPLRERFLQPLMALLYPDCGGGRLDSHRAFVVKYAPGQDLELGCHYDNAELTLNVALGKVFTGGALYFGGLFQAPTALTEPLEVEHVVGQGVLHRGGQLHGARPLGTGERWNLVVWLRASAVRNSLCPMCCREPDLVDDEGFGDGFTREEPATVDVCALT
Chain of UniProt O15294 (O15294 whole entry, looked up): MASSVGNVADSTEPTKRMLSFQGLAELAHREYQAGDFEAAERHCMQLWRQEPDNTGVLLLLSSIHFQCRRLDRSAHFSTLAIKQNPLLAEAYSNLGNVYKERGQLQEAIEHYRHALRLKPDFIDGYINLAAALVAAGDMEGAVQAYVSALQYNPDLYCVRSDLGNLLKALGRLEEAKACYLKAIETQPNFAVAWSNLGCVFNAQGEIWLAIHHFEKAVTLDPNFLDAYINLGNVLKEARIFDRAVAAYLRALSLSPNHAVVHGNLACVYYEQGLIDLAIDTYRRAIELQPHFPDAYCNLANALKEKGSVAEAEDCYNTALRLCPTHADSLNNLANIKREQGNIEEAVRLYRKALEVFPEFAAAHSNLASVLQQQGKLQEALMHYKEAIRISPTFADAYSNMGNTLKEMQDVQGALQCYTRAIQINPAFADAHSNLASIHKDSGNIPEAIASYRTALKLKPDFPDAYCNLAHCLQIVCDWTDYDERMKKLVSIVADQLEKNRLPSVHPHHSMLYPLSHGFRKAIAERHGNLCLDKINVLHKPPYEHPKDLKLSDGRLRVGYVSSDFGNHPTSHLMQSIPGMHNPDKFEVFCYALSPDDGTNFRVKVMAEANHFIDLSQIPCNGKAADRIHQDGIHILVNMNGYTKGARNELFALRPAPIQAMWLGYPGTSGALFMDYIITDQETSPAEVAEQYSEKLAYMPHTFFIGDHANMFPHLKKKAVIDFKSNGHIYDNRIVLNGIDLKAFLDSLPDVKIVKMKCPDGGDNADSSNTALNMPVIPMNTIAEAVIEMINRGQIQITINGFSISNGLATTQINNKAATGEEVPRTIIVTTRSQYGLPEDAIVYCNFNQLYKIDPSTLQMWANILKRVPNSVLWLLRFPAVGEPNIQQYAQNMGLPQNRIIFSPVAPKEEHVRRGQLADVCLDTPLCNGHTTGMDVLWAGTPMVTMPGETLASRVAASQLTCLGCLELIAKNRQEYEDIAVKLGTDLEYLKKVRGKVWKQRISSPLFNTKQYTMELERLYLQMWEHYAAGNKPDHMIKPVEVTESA
Chain of UniProt O94832 (O94832 whole entry, looked up): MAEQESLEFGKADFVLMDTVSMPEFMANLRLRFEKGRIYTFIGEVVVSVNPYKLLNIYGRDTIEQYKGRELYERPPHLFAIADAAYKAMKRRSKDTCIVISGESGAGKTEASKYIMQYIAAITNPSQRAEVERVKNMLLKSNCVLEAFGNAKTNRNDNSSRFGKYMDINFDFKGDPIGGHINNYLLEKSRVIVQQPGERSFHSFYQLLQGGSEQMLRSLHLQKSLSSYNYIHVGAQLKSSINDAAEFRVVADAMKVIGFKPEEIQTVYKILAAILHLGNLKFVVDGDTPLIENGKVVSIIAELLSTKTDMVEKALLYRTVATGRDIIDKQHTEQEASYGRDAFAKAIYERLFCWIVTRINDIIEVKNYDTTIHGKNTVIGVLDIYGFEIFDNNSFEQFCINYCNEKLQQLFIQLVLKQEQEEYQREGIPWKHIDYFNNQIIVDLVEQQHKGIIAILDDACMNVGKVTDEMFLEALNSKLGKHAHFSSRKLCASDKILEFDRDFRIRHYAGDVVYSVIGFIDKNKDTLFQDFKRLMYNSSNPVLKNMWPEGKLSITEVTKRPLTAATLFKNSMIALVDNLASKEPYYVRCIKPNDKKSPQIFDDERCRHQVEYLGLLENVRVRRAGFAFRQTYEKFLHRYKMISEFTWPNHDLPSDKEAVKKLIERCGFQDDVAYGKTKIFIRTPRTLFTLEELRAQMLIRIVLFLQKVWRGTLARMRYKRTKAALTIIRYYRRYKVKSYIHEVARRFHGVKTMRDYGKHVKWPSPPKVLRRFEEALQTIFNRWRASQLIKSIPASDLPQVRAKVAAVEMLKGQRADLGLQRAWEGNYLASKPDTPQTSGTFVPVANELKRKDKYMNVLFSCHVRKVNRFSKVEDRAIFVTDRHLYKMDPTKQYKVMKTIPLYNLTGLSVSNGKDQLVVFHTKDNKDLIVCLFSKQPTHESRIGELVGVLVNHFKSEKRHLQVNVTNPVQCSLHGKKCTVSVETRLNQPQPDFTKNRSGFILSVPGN
Chain of UniProt Q9BPZ3 (Q9BPZ3 whole entry, looked up): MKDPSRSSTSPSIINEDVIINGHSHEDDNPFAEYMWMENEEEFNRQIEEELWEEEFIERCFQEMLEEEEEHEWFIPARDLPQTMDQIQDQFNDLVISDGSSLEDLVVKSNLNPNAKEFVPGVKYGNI
Chain of UniProt P55160 (P55160 whole entry, looked up): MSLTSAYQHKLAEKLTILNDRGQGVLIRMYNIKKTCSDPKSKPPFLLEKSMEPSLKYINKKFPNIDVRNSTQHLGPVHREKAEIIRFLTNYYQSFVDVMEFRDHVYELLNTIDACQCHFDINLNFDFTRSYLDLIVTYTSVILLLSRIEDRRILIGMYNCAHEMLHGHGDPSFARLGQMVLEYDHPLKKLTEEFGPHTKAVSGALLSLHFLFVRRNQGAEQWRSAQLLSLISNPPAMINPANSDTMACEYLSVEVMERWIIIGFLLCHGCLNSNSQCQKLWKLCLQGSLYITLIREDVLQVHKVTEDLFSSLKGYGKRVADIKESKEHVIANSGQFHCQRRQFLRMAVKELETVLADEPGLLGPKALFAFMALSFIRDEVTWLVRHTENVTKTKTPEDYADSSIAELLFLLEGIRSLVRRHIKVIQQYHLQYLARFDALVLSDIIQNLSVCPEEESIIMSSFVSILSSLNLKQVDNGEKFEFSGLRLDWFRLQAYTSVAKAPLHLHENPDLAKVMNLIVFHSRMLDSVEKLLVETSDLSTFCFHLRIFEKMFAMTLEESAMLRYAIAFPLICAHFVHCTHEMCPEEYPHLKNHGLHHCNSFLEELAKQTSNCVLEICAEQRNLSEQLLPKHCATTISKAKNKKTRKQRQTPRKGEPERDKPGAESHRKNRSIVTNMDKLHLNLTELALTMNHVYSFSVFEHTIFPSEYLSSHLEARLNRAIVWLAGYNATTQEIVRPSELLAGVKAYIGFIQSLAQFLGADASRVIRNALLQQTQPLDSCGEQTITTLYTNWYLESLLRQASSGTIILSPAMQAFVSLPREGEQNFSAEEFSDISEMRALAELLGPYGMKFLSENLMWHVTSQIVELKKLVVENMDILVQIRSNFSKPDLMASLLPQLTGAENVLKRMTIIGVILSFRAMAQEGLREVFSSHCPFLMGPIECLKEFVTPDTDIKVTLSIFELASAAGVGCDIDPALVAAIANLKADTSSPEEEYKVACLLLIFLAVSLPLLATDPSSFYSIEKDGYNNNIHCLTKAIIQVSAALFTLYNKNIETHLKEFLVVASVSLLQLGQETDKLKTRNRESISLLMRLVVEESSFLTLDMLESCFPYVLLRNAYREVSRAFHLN
Chain of UniProt Q9BYG3 (Q9BYG3 whole entry, looked up): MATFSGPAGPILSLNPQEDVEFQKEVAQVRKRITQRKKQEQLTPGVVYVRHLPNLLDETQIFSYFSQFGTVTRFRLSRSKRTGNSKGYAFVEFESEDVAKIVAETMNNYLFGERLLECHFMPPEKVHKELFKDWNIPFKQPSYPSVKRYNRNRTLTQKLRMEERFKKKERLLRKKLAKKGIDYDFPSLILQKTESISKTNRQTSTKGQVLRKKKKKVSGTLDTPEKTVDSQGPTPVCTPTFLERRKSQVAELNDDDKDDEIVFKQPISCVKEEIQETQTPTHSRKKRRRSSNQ

Row | Target | log2 fold change (vemurafenib) | log2 fold change [1] | log2 fold change (barasertib) | log2 fold change [2] | log2 fold change (volasertib) | log2 fold change [3] | log2 fold change [4] | log2 fold change [5] | log2 fold change (saracatinib) | log2 fold change (sotrastaurin) | log2 fold change (alvocidib) | log2 fold change (Tubastatin A) | log2 fold change [6] | log2 fold change (defactinib) | log2 fold change [7] | log2 fold change (encorafenib) | log2 fold change [8] | log2 fold change (alisertib) | log2 fold change [9] | log2 fold change (gefitinib)
1 | MTA3 (UniProt Q9BTC8) | 0.019 | 0.002 | 0.017 | 0.023 | -0.022 | -0.055 | -0.017 | -0.097 | 0.036 | -0.006 | -0.016 | -0.013 | 0.019 | 0.044 | -0.043 | 0.041 | 0.091 | 0.077 | 0.025 | -0.059
2 | NFKBIB (UniProt Q15653) | -0.058 | 0.041 | -0.059 | 0.099 | 0.068 | -0.054 | -0.535 (active) | 0.096 | -0.013 | -0.002 | -0.146 | -0.077 | 0.053 | -0.007 | -0.006 | 0.006 | 0.06 | 0 | -0.031 | 0.064
3 | NCKAP1L (UniProt P55160) | -0.14 | 0.032 | 0.131 | -0.068 | 0.004 | -0.049 | -0.025 | -0.082 | -0.083 | 0.032 | -0.033 | -0.043 | 0.198 | 0.009 | 0.063 | 0.058 | -0.223 | 0.022 | -0.025 | -0.059
4 | PAIP2 (UniProt Q9BPZ3) | 0 | -0.013 | 0.272 (active) | 0.039 | -0.018 | 0.02 | -0.043 | -0.001 | -0.081 | -0.073 | 0.009 | 0.045 | -0.03 | -0.056 | 0.037 | -0.092 | 0.071 | -0.038 | -0.049 | -0.019
5 | NFAT5 isoform 5 (UniProt O94916) | 0.019 | -0.007 | -0.041 | 0.043 | -0.016 | 0.042 | -0.003 | 0.044 | 0.038 | 0.044 | -0.026 | 0.003 | -0.027 | 0.007 | 0.077 | 0.043 | -0.041 | -0.072 | -0.01 | 0.454 (active)
6 | OGFOD2 (UniProt Q6N063) | 0.024 | 0.173 | 0.005 | -0.147 | -0.062 | -0.023 | -0.042 | 0.071 | -0.047 | 0.039 | 0.029 | 0.033 | 0.059 | 0.015 | -0.125 | -0.054 | 0.223 (active) | 0.009 | -0.014 | -0.065
7 | NARF (UniProt Q9UHQ1) | 0.035 | 0.035 | 0.028 | 0.011 | 0.135 | -0.025 | -0.055 | 0.014 | 0.023 | 0.049 | 0.001 | 0.011 | 0.031 | -0.015 | -0.014 | 0.047 | 0.003 | -0.021 | -0.019 | -0.007
8 | NUCB2 (UniProt P80303) | 0.01 | -0.009 | -0.004 | 0.052 | 0.022 | -0.008 | 0.338 (active) | -0.084 | 0.015 | -0.026 | 0.061 | 0.036 | 0.007 | -0.039 | 0.005 | 0.001 | -0.027 | 0.003 | 0.014 | 0.004
9 | NCOR2 (UniProt C9J0Q5) | 0.006 | 0.021 | 0.024 | 0.009 | 0.009 | 0.056 | 0.019 | 0.036 | -0.026 | 0.032 | 0.024 | -0.035 | -0.013 | 0.045 | -0.001 | -0.002 | 0.006 | 0.036 | 0.017 | 0.049
10 | NIFK (UniProt Q9BYG3) | 0.015 | 0.036 | 0.033 | 0.006 | -0.027 | 0.009 | 0.093 | -0.045 | 0.005 | -0.018 | 0.009 | -0.023 | -0.023 | 0 | 0.095 | 0.039 | -0.003 | -0.073 | -0.014 | 0.01
11 | NMRAL1 (UniProt Q9HBL8) | -0.03 | -0.023 | 0.178 | 0.045 | -0.046 | 0.045 | -0.092 | 0.053 | 0.011 | -0.034 | 0 | 0.036 | -0.044 | -0.003 | 0.026 | -0.003 | 0.406 (active) | 0.021 | 0.001 | -0.002
12 | OGT (UniProt O15294) | 0.012 | 0.015 | 0.031 | -0.003 | -0.058 | 0.036 | -0.002 | -0.021 | 0.011 | 0.018 | 0.045 | -0.129 | 0.054 | 0.018 | 0.019 | 0.043 | 0.121 | 0.01 | 0.007 | -0.015
13 | NDC1 (UniProt Q9BTX1) | 0.053 | -0.051 | 0.075 | 0.081 | 0.016 | -0.02 | -0.3 | 0.155 | 0.032 | 0.011 | -0.131 | -0.046 | -0.001 | -0.058 | -0.044 | 0.03 | -0.297 (active) | 0.011 | 0.047 | -0.031
14 | OSBP (UniProt P22059) | -0.052 | -0.007 | -0.004 | -0.076 | -0.091 | 0.041 | -0.045 | -0.032 | 0.011 | 0.026 | 0 | 0.06 | -0.193 | -0.009 | -0.155 | 0.017 | 0.001 | 0.026 | 0.042 | -0.045
15 | NT5DC2 isoform 2 (UniProt Q9H857) | 0 | 0.069 | 0.001 | 0.011 | -0.028 | -0.01 | 0.034 | 0.03 | -0.017 | 0.117 | -0.037 | 0.02 | 0.026 | 0.007 | 0.032 | -0.037 | -0.035 | 0.013 | -0.001 | -0.055
16 | MYO1D (UniProt O94832) | 0.073 | 0.018 | 0.05 | 0.006 | -0.003 | -0.002 | -0.05 | -0.035 | -0.001 | 0.041 | 0.026 | -0.091 | -0.006 | 0.048 | -0.008 | 0.058 | -0.012 | -0.019 | 0.012 | -0.016
